# hERG WT inh: KCNH2 (human, wildtype) channel inhibition | hit rate 0.37% among 340,000 | activity change, % at 1.84 µM | U2OS, BacMam KCNH2, thallium flux FluxOr; stronger effect = lower value;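 active = maximum activity change below -70%; inconclusive = maximum activity change between -70% and -50%; inactive = maximum activity change above -50%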
# Target sequence (Q12809 whole entry, looked up): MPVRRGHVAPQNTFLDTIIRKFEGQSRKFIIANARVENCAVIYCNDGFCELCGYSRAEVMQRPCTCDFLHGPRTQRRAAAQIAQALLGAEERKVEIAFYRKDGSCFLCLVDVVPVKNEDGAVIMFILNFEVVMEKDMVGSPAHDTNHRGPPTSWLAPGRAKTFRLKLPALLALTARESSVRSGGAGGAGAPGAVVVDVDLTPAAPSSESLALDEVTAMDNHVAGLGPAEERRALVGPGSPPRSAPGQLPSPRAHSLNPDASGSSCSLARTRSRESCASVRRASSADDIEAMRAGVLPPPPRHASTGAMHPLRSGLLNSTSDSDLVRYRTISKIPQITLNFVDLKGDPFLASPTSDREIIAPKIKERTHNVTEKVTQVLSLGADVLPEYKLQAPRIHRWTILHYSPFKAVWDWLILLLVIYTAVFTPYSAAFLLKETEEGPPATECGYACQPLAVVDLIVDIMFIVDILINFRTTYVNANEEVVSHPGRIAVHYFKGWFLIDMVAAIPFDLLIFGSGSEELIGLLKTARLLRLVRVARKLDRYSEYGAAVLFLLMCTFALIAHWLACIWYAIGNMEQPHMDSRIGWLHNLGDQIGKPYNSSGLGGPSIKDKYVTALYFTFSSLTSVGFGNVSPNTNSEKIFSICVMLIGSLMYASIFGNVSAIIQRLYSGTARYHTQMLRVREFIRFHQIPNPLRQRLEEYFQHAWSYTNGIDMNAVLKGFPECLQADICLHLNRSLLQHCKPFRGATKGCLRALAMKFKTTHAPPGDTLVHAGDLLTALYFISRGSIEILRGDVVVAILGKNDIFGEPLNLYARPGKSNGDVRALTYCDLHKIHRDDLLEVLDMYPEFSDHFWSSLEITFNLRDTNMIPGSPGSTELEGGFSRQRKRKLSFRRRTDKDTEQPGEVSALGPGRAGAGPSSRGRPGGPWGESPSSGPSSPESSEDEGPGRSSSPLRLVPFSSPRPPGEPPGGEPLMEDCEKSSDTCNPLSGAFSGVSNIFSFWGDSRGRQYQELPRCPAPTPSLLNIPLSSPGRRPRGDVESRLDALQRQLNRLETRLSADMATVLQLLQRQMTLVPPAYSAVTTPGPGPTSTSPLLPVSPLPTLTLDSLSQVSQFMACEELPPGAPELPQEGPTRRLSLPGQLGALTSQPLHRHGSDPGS
#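 U2OS cells transduced with wild-type KCNH2 virus are loaded with FluxOr dye for 45 min, and thallium flux is measured in kinetic reads before and after stimulation buffer. Rate constants are normalized to DMSO controls.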
# Luc counter: Kinase-Glo luciferase inhibition (counter-screen); Potency, µM (doses to about 38.3 µM), without a hit: top-dose activity change, negative = inhibition, most hits filed as inhibitors; Kinase-Glo luciferase, ATP luminescence, 8 min; Q27757; hit rate 0.28% among 200,000; AID 1379; active = well fitted inhibition curve with a large enough effect; inconclusive = small, poorly fitted or top-dose-only effect; also: potency is read from the fitted curve at half-maximal effect; nearly all actives have a fitted effect of over 60% in size
#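 Compound is pinned into ATP-containing buffer (10 uM ATP, imidazole pH 7.2, 7 mM MgCl2). Kinase-Glo luciferase reagent is then added. Light output is recorded following an 8-min room-temperature incubation.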
# KCNH2 3.1 block: inhibitors of human KCNH2 3.1 potassium channel isoform. U2OS KCNH2 3.1, thallium flux FluxOr; stronger effect = lower value. activity change, % (tested at about 1.8 µM). hit rate 0.95% among 340,000;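 active = maximum activity change below -70%; inconclusive = maximum activity change from -70% to -50%; inactive = maximum activity change above -50%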;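 also: thallium influx rate constant from kinetic fluorescence after stimulation buffer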
#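 Channel expression came from 3.1 mutant virus (1.77 x 10^8 /mL) applied to suspended U2OS cells for 4 h. Flux was tracked with FluxOr dye plus Red40 quencher, and kinetic rate constants normalized to controls.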
# Numbers without * were called inactive; ? = inconclusive; nt = no result shown; [ ] = remark or other dose. The list is not random: actives were taken first. Their share in the collection is about 1.2%. % is scaled to controls: 0 for no effect and ±100 for the full control effect.
SMILES,hERG WT inh,Luc counter,KCNH2 3.1 block
COc1cc(C2NC(=O)NC(O)(C(F)(F)F)C2C(C)=O)cc(OC)c1OC (configuration not stated),-186*,1%,-3
O=C1c2ccccc2CN2C(=O)c3ccccc3CN12,-5,nt,14
COC(=O)c1cc(S(=O)(=O)NCc2ccccc2Cl)c[nH]1,27,nt,0
O=C(COC(=O)C1CC2CCCC(C1)C2=O)Nc1nc(-c2ccc(F)c(F)c2)cs1 (configuration not stated),1,nt,-94*
COc1ccc(NC(=S)N2CCc3ccccc3C2)cc1OC,-6,1%,-1
CCCCCC(=O)N1C[C@H](O)[C@@H](n2cc(C3CC3)nn2)C[C@@H]1c1ccc(Cl)cc1,-2,nt,-12
Cc1ccc(CNC(=O)C2CCC(=O)N(CCc3cccc(F)c3)C2)cc1 (configuration not stated),-5,nt,-84*
O=C(/C=C\c1ccccc1)Nc1ccc(NC(=O)c2ccco2)cc1,11,0%,-80*
CCCCCCCCc1nc(SC(C)C(=O)O)n[nH]1 (configuration not stated),-7,0%,-105*
CC1CC(C)CN(CC(=O)Nc2ccc3c(c2)OCCO3)C1 (configuration not stated),-113*,-7%,-139*
COc1ccc(Cc2noc(CN3CCN(C4CCc5ccccc5C4)CC3)n2)cc1OC (configuration not stated),5,-2%,-7
CCOC(CNC(=O)CN1C(=O)COc2ccc(S(=O)(=O)N3CCOCC3)cc21)OCC,-4,nt,0
Cc1cc(C)c(C)c(S(=O)(=O)N2CCC(C(=O)N3CCCC3)CC2)c1C,1,nt,-1
COc1ccc(-c2cc3c(=O)n(CC(=O)NCCCN4CCC(Cc5ccccc5)CC4)ncn3n2)cc1,-111*,nt,-71*
O=C(Nc1ccc(Cl)cc1)P(=O)(O)c1ccccc1,-11,nt,8
Cc1cc2cc(CN(Cc3cccs3)S(=O)(=O)c3ccc4c(c3)OCCO4)c(=O)[nH]c2cc1C,0,3%,9
COc1ccc2c(c1)[C@H]1[C@H](CO2)[C@H](c2ccccc2)[C@]2(C)C(=O)Nc3cc(Cl)ccc3C(=O)N12,-13,nt,-9
COc1ccc(-c2cc3c(=O)n(CC(=O)NCCCN4CCN(Cc5ccccc5)CC4)ncn3n2)cc1,6,nt,-36
Cc1ccc(NC(=O)c2nc[nH]c2C(=O)Nc2ccc(C)cc2)cc1,-192*,-3%,10
COc1cccc(CNC(=O)C23CN(Cc4ccccc4)CC2C(c2ccc([N+](=O)[O-])cc2)=NO3)c1 (configuration not stated),-1,0%,-102*
COC(=O)c1ccc(CN2CCC(n3nccc3NC(=O)C3CCCC3)CC2)cc1,40,nt,-7
N/C(=N\OC(=O)c1ccc(Cl)cc1)c1nonc1N,-18,?,6
O=C1NC[C@H](Cc2ccccc2)N(CC2CCN(CCc3ccccc3)CC2)C1=O,7,nt,-8
Cc1ccc(N2CC(C(=O)N3CCCCCC3)CC2=O)cc1 (configuration not stated),-2,nt,8
COC(=O)c1ccc(-c2csc(NC(=O)c3c(C)noc3C)n2)cc1,4,nt,-12
SMILES,hERG WT inh,Luc counter,KCNH2 3.1 block
Cc1cc(NC(=O)CN2CCN(C/C=C/c3ccccc3)CC2)c([N+](=O)[O-])cc1C,-17,2%,-92*
COc1ccc(-c2ccc(SCC(=O)NCc3ccco3)nn2)cc1,2,-5%,-1
CCOC(=O)C1(Cc2ccc(Cl)cc2)CCN(C2CCC2)CC1,8,nt,-4
Cc1c(C)c2c(c(C)c1O)CC[C@@](C)(C(=O)O)O2,nt,-2%[17.1 µM],nt
O[C@@H]1CN(CC2CCCCC2)[C@@H](c2ccc(Cl)cc2)C[C@H]1n1cc(C2CC2)nn1,-11,nt,-3
Cc1c(NC(=O)c2ccc(F)cc2)c(=O)n(-c2ccccc2)n1C,29,-1%,3
O=C1/C(=C/c2ccccc2)SC(=S)N1CC(=O)N1CCCCC1c1cccnc1 (configuration not stated),-3,nt,-21
O=C(Nc1ccc(N2CCCC2=O)cc1)c1cccc(F)c1,-3,7.9µM*,16
CN(C)C(=O)c1ccc(Nc2nc(-c3cccs3)nc3ccccc23)cc1,-16,nt,-39
COc1ccc(CCNC(=O)C(=O)NCC2OCCN2S(=O)(=O)c2ccc(OC)c(OC)c2)cc1 (configuration not stated),5,nt,-30
CCc1cccc(CC)c1NC(=O)/C(C#N)=C/c1ccccc1C(F)(F)F,-7,-1%,1
CN(C(=O)CSc1nnc(CNC(=O)c2ccccc2)o1)c1ccccc1,3,nt,-7
COc1ccc2c(c1)c1c(C)c3cnccc3c(C)c1n2CCCN,nt,-1%[7.66 µM],nt
O=C1/C(=C/c2cccs2)Cc2ccccc21,3,nt,-8
CNC(=O)C(=O)NCCN1CCN(C(=O)c2ccc([N+](=O)[O-])cc2)CC1,-6,1%,8
O=C(NCC(=O)N1CCCC(C(F)(F)F)C1)c1ccc(Br)o1 (configuration not stated),3,nt,1
CCOC(=O)C1(Cc2cccc(OC)c2)CCN(Cc2cccn2-c2ccccn2)CC1,-8,6%,-47
O=C(OCC(=O)c1cccs1)c1ccccc1,1,8.9µM*,-3
COCCNC(=S)Nc1cc2oc3ccccc3c2cc1OC,-6,nt,12
COc1ccccc1CNC(=O)CN(C)S(=O)(=O)c1cccc2cccnc12,-1,nt,-125*
CCOc1ccccc1NC(=O)COC(=O)Cc1ccsc1,-15,nt,-7
CCOc1ccc(NS(=O)(=O)c2ccc(C(=O)N3CC(C)OC(C)C3)cc2)cc1 (configuration not stated),30,nt,1
FC(F)(F)C(F)(F)C(F)(F)c1nc2nc(Cl)c(Cl)nc2[nH]1,27,nt,2
CN1CCc2c1nc1ccccc1c2NC(=O)CN1CCCC1,11,nt,8
CCc1cc2c(SC(C)C(=O)NC3CCCC3)ncnc2s1 (configuration not stated),-6,nt,-1
SMILES,hERG WT inh,Luc counter,KCNH2 3.1 block
Cc1cc(F)ccc1S(=O)(=O)Nc1c(C)n(C)n(-c2ccccc2)c1=O,-8,3%,-74*
COC(=O)C1=C(C)N(c2cc(C)cc(C)c2)/C(=C/c2ccco2)C1=O,-2,-2%,4
Cc1occc1C(=O)Nc1cc(C(C)(C)C)on1,-12,11µM*,-14
C(/C=C/c1ccccn1)=C\c1ccccc1,-5,nt,-81*
CN1/C(=C/C(=O)c2cccs2)Sc2ccccc21,nt,14µM*,nt
CN(C)c1ccc(/C=C/C(=O)c2cccc(Br)c2)cc1,-149*,-7%,-115*
CCOC(=O)Cn1c(=O)c(-c2cc(Br)ccc2N)nc2ccccc21,-242*,nt,-40
COC(=O)[C@@H](CC(C)C)N(Cc1ccccc1)S(=O)(=O)N(Cc1ccccc1)[C@@H](CC(C)C)C(=O)OC,-9,nt,9
Cc1cc(-c2ccc([N+](=O)[O-])cc2)nc2ccccc12,-20,6%,3
CC1CCN(CCCOc2ccc(OCc3ccccc3)cc2)CC1,16,-4%,-80*
O=C(CN1CCN(C/C=C/c2ccccc2)CC1)Nc1ccccc1C(=O)NC1CC1,-91*,nt,-112*
COc1ccc(C(=O)Nc2ccc(N3CCOCC3)cc2)cc1S(=O)(=O)N1CCOCC1,-1,nt,2

# From PubChem
